Screening results: PubChem, The Scripps Research Institute Molecular Screening Center
This is a sample that favours compounds with a hit; in the whole collection about 0.84% have one here.
NR2F2 inh: NR2F2 transcriptional activity inhibitors, primary screen, cell-based, luciferase reporter, HEK293T, luminescence | actives 0.7% (n = 370,000) | COUP transcription factor 2 (Homo sapiens), P24468 | inhibition, % at 8.6 µM | HEK293T NGFI-A luciferase reporter;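 active = inhibition above a per-plate cutoff, mean inhibition of test wells between control levels plus 3 SD, cut at about 38% in these data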;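 note: cells cotransfected with COUP-TFII expression vector driving the NGFI-A reporter; 0% = median of COUP-TF2 test wells and 100% = reporter-only cells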
SRC1 inh: SRC1 coactivator transcriptional activity inhibitors, primary screen, cell-based, luminescence; actives 0.12% (n = 360,000); inhibition, % at 3.6 µM; HEK293 GAL4-SRC1 luciferase reporter;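 active = inhibition above the campaign mean plus 3 SD, with each screening campaign given its own cutoff, cut at about 60% in these data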;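 note: 0% = DMSO treated cells and 100% = gossypol at 36 µM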
NCOA2 inhibitor: inhibition of GAL4-SRC2 driven luciferase reporter, primary screen, SRC2 inhibitor project, cell-based, luminescence. AID 651957, 2012. HEK293 GAL4-SRC2 luciferase reporter. inhibition, % at 9 µM. Nuclear receptor coactivator 2 (Homo sapiens), Q15596. actives 0.17% (n = 370,000);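 active = inhibition above the mean inhibition of all tested compounds plus 3 SD, set per campaign, cut at about 52% in these data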;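 note: 0% = DMSO treated cells and 100% = cells given Gossypol at 36 µM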
SRC3 inh: SRC3 coactivator transcriptional activity inhibitors, primary screen, cell-based, luminescence; inhibition, % at 3.6 µM; HEK293 GAL4-SRC3 luciferase reporter; AID 588352, 2011; Nuclear receptor coactivator 3 (Homo sapiens), Q9Y6Q9; actives 0.17% (n = 360,000);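 active = inhibition above a per-campaign cutoff, the mean of all compounds plus 3 SD, cut at about 60% in these data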;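 note: 0% = DMSO-treated cells and 100% = gossypol-treated cells at 36 µM; higher means less SRC3-driven luciferase light from the GAL4 reporter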
Target sequence (Q9Y6Q9 whole entry, looked up, the tested form may be a part): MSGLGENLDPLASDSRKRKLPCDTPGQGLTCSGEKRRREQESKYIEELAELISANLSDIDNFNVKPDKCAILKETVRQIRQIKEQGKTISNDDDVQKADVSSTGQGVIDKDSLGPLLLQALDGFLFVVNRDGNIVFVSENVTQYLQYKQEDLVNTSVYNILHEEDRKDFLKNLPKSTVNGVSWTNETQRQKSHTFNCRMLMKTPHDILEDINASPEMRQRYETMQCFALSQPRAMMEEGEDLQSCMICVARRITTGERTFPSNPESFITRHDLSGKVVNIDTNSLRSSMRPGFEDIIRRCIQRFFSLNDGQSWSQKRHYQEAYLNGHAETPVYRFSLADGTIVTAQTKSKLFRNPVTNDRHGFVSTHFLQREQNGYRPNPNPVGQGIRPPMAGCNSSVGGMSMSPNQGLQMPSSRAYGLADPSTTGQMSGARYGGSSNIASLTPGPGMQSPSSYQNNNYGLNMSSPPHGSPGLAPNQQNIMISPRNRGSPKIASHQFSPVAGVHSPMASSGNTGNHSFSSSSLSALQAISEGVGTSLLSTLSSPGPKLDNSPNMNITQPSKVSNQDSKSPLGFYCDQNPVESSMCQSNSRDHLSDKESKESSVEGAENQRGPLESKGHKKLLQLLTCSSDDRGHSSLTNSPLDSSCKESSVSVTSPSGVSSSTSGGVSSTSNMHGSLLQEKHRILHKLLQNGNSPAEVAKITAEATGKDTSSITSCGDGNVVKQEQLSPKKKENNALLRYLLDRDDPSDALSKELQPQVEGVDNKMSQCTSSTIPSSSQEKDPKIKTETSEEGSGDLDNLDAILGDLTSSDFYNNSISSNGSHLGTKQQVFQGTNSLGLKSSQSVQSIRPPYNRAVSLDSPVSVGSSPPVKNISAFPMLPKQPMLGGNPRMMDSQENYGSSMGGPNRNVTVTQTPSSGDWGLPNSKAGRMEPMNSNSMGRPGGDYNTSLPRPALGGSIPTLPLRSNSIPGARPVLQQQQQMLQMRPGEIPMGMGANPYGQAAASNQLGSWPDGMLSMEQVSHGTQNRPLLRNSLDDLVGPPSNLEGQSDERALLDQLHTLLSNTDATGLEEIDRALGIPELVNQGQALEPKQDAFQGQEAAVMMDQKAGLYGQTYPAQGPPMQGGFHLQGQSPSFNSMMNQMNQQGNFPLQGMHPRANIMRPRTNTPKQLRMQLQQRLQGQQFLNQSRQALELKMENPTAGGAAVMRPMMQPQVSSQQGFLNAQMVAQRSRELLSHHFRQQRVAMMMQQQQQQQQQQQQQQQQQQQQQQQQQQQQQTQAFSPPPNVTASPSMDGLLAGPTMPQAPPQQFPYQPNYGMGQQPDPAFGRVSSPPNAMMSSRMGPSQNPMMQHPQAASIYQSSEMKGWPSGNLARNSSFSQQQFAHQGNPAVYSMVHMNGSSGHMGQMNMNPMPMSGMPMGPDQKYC
LRH-1 inv ag: LRH-1 (NR5A2) inverse agonists, primary screen, cell-based, luminescence, HEK293T, StAR-luciferase reporter; actives 0.13% (n = 360,000); Nuclear receptor subfamily 5 group A member 2 (Homo sapiens), O00482; LRH-1 transfected, 24 h; inhibition, % at 3.6 µM;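 active = inhibition above the mean inhibition of all tested compounds plus 3 SD, cut at about 73% in these data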;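 note: 0% = DMSO wells and 100% = reporter-only cells lacking LRH-1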
VP16 Luc counter: Gal4-VP16 luciferase reporter inhibitors, counter-screen for COUP-TFII antagonist project, cell-based, luminescence, HEK293; shares compounds with NR2F2 inh; inhibition, % at 8.5 µM; actives 25% (n = 2,500); AID 687007, 2013; in the data active = inhibition above about 13%
COUP-TFII conf: NR2F2 transcriptional activity inhibitors, confirmation, cell-based, luciferase reporter, HEK293, triplicate | AID 687008, 2013 | shares compounds with NR2F2 inh | HEK293 NGFI-A luciferase reporter, luminescence | actives 45% (n = 2,500) | inhibition, % at 8.5 µM;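 active = mean inhibition over three repeats above a set limit taken from the earlier primary screen, cut at about 38% in these data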;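 note: 100% = cells given the luciferase reporter alone without the COUP-TF2 vector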
* hit, by the source's call; . = no result given; ! = not active in a repeat.

SMILES	NR2F2 inh	SRC1 inh	NCOA2 inhibitor	SRC3 inh	LRH-1 inv ag	VP16 Luc counter	COUP-TFII conf
O=C(NC1CCCCN(Cc2cccc(C(F)(F)F)c2)C1=O)c1ccc(COc2ccccc2)cc1 (centres undefined)	65.9*	.	11.6	.	.	10.4	61.7*
Cc1cc(NC(=O)c2ccc3c(c2)OCCO3)ccc1NC(=O)c1ccco1	-14.9	-67.2	24.4	-59.0	-85.3	.	.
CCC(=NC(C)c1ccccc1)c1c(O)n(C)c(=O)n(C)c1=O (centres undefined)	55.7*	12.7	21.7	27.1	19.4	-1.0	29.2
CC1=C(CO)C(=O)OC([C@@H](C)C2CC[C@H]3C4C[C@H]5O[C@]56[C@@H](O)C=CC(=O)[C@]6(C)C4CC[C@]23C)C1 (some centres undefined)	43.7*	14.1	68.4*	19.8	61.7	49.1*	41.0*
CN(C(=O)CN1CCN(c2cc(-c3ccc(-c4ccccc4)cc3)ncn2)CC1)c1ccccc1	53.8*	-27.3	2.7	-0.2	29.4	-22.1	19.4
O=C(OC12CCCN(C1)/C(=C/c1ccc(Cl)cc1)C2)c1ccco1 (centres undefined)	-17.3	.	1.7	.	.	.	.
C=CCN1C(=O)[C@H](CC(=O)NCCC(C)C)[C@@]2(C(=O)OCC)CCCC=C12	0.6	.	-7.1	.	.	.	.
COc1cccc(C=NNC(=O)CSc2nc3ccccc3[nH]2)c1O	-2.3	.	31.7	.	.	.	.
CC(C)CNC(=O)OCc1cn(Cc2ccccc2F)nn1	0.3	.	-4.3	.	.	.	.
CCOc1ccc(/C=C2\CCC(C3CCCC3)C2=O)cc1OC (centres undefined)	12.5	-47.1	-22.7	-6.0	-4.6	.	.
COC(=O)[C@H](CC(C)C)N(Cc1cn(CC2CCCCC2)nn1)S(=O)(=O)c1ccccc1Br	3.2	.	13.0	.	.	.	.
CCn1c(Oc2ccccc2)nc2c1c(=O)n(C)c(=O)n2C	12.7	-9.6	40.0	23.2	-2.9	.	.
CC(=O)c1cccc(NC(=O)C2Cc3c(-c4cccc(C(N)=O)c4)ccnc3O2)c1 (centres undefined)	6.1	1.0	-13.8	3.0	20.8	.	.
O=C(OC12CCCN(C1)/C(=C/c1ccncc1)C2)C1CCCCC1 (centres undefined)	66.8*	.	19.2	.	.	8.4	33.1
CCCCCCCCN1C(=O)[C@@H](CC(=O)NCc2cccc3ccccc23)C[C@@]2(C(=O)OC)C1=C[C@H](C(C)C)O[C@@H]2C1CC1	3.8	.	-3.0	.	.	.	.
CCOC(=O)c1c(-c2ccccc2)oc2ccc(O)c(CN3CCN(C)CC3)c12	37.6*	15.4	0.9	17.2	16.7	-7.9	19.1
COc1ccc(CN2CCN(C(=O)c3ccc(S(=O)(=O)N4CCCCCC4)cc3)CC2)cc1F	52.6*	12.7	-36.6	19.6	28.3	-4.8	31.8
C=CCNc1nc(-c2sc(NC(C)=O)nc2C)cs1	-36.0	-52.7	-20.9	-28.1	13.4	.	.
O=C(Nc1ccccc1[N+](=O)[O-])NC1CCCCN(Cc2cccc(Cl)c2)C1=O (centres undefined)	20.8	.	0.2	.	.	.	.
Cc1c(C(=O)NCc2ccc3c(c2)OCO3)sc(=O)n1Cc1ccc(S(=O)(=O)N(C)C)cc1	24.0	2.6	16.7	20.3	37.1	.	.
CN(CC(=O)Nc1ccccc1Cl)C(=O)c1cccc(S(=O)(=O)N2CCN(c3ccccc3)CC2)c1	43.1*	2.0	-4.5	10.2	10.4	5.8	19.3
Clc1cccc(Nc2ncnc3ccc(Br)cc23)c1	25.2	28.3	37.4	29.0	0.1	.	.
CC1(C)CC(N2CCN(Cc3ccccc3)CC2)=CC(=[N+]2CCCCC2)C1	52.5*	36.9	28.7	43.8	56.6	5.5	35.6
COC(=O)c1cc(C(C)c2c[nH]c3ccccc23)n2ccccc12 (centres undefined)	-71.6	.	22.3	.	.	.	.
COc1ccc(CN(C)C(=O)CCc2ccc(S(=O)(=O)N3CCCCCC3)cc2)c(OC)c1	4.6	-2.8	-9.2	12.7	20.8	.	.
SMILES	NR2F2 inh	SRC1 inh	NCOA2 inhibitor	SRC3 inh	LRH-1 inv ag	VP16 Luc counter	COUP-TFII conf
Cc1cc(C(=O)CSc2nnc3ccccn23)c(C)n1-c1ccccc1	40.4*	58.6	45.7	66.0*	58.3	5.4	57.3*
COc1ccccc1N(/N=C1\Sc2ccccc2C1=O)C(C)=O	38.9*	21.3	-18.5	26.5	27.5	-20.7	33.1
O=C(CCCSc1ccccc1)Nc1ccc(Cl)c(S(=O)(=O)N2CCOCC2)c1	39.5*	6.3	13.8	4.2	3.2	11.6	25.5
OC(c1ccccc1)(c1ccccc1)C1CCN(CCCNc2cccc(OC(F)(F)F)c2)CC1	-6.9	.	4.7	.	.	.	.
C=CCn1c(COc2ccccc2)nnc1SCC(=O)Nc1ccc(S(=O)(=O)Nc2cc(C)nc(C)n2)cc1	-9.4	.	-20.5	.	.	.	.
CCCN1CCS(=O)(=O)N(Cc2cn(CC(=O)OCC)nn2)C(C(=O)OC)C1 (centres undefined)	-18.0	.	13.4	.	.	.	.
COc1ccc(CC(=O)NCc2nn(-c3ccccc3)nc2C)cc1OC	-10.0	-16.0	-20.6	-5.4	-7.5	.	.
Cc1ccc(-c2cn(-c3ccccc3)c3[n+]2CCCS3)cc1	54.6*	28.4	29.2	4.2	69.2	11.0	39.0*!
CCC(C(=O)OCC(=O)c1c(N)n(CC(C)C)c(=O)n(C)c1=O)c1ccccc1 (centres undefined)	2.3	5.5	0.6	10.8	-0.3	.	.
O=C(c1ccc(F)cc1)C1CCN(c2ncnc3sccc23)CC1	62.6*	.	.	.	.	2.9	56.0*
CCOC(=O)N1CCN(C(=O)c2ccc3c(c2)N(CC)CCS3)CC1	-1.0	1.6	-6.0	1.2	14.4	.	.
Cc1ccc(OCC(=O)N2CCN(c3nnc(-c4ccc(C)cc4)c4ccccc34)CC2)cc1	8.8	8.7	6.1	11.8	21.3	.	.
O=C(C1CCCN(S(=O)(=O)c2ccccc2)C1)N1CCCc2ccccc21 (centres undefined)	37.5*	4.6	13.4	-12.3	17.1	-9.7	8.2
COCCN1Cc2cc(C(=O)OC)c3c(c2C1=O)c1ccccc1n3S(=O)(=O)c1ccc(OC)cc1	2.4	.	-19.1	.	.	.	.
COc1cccc(CNC(=O)C2C3C=CC4(CN(Cc5ccccc5)C(=O)C24)O3)c1OC (centres undefined)	5.3	.	10.7	.	.	.	.
O=C(OC12CCCN(C1)/C(=C/c1cccnc1)C2)c1ccc(F)cc1 (centres undefined)	40.9*	.	7.5	.	.	0.7	23.9
COC(=O)[C@]12CCCCC=C1N(Cc1ccc(OC)cc1)C(=O)[C@@H]2CC(=O)NCc1ccc(C)o1	-6.1	.	6.9	.	.	.	.
Cc1ccc(C(=O)NC(=S)Nc2ccc(-c3cc4ccccc4oc3=O)cc2)c(C)c1	17.9	22.0	38.4	12.5	17.9	.	.
OCC1(Cc2ccccc2)CCN(Cc2cnc(-c3ccc(Cl)cc3)nc2)CC1	43.1*	-20.8	-50.2	-17.4	-17.7	-37.9	8.7
